Rows were chosen to be rich in hits. Some 1.4% of all compounds tested hit in one or more screens of this group.
N370S GC mod = inhibitors or activators of N370S glucocerebrosidase for Gaucher disease. N370S GC spleen homogenate, 4MU-glucoside fluorescence. 330,000 tested, 0.092% active. Potency, µM (doses to about 59.4 µM), without a hit: top-dose activity change, negative = inhibition, actives largely listed as inhibitors;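 further: potency means the concentration at half of the fitted maximal effect; 0% = full enzyme activity and -100% = no enzyme basal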
BRCA1 expr act = activators of BRCA1 expression; MCF7-BRCA1-FFLuc reporter, luminescence, 48 h; response scale: scaled: vehicle 0%, 10 µM genistein 100%; Potency, µM (highest dose often 46.1 µM), for the others: top-dose activation, actives largely listed as activators; 380,000 tested, 1.1% active; further: potency means the concentration at half of the fitted maximal effect; nearly all actives have a fitted effect of over 80% in size
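Luminescence from a BRCA1-driven firefly luciferase in MCF7 cells was the read-out, taken 15 min after substrate addition following 48 h compound exposure at 37 °C. Data were normalized to a 10 microM genistein control and DMSO vehicle.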
p53 reactivation = mutant p53 re-activation in reporter cells. H1299 p53-A138V BP100-luciferase reporter, luminescence, 24 h. Potency, µM (top dose mostly 92.2 µM), for the others: top-dose activity change, positive = activation, most hits filed as activators. 320,000 tested, 0.063% active; further: potency means the concentration at half of the fitted maximal effect; % of control where 0% means no effect; nearly all actives have a fitted effect of over 45% in size
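p53-null H1299 cells stably carrying temperature-sensitive p53-A138V and a BP100-luciferase reporter were pinned with compounds (4-point, 1:5 series) and held 24 hrs at 37 deg C. Luminescence was read 10 min after detection reagent.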
TCR act = activators of T cell receptors; primary human leukocytes, anti-CD3, IL-2 HTRF, 48 h; Potency, µM (series often up to 9.22 µM), inactives show top-dose activation of IL-2 secretion, hits mostly activators; 330,000 tested, under 10 active; AID 504894; further: % of control where 0% means no effect
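Primary human leukocytes were stimulated with a-CD3 beads plus compounds for 48 hr without co-stimulation; secreted IL-2 was quantified by HTRF using a-IL-2-K (europium cryptate) and a-IL-2-d2, excited at 320nm with acceptor emission read at 665nm.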
GLS inh = inhibitors of human glutaminase (GLS); AID 624170; GLS enzymatic activity, qHTS titration; 410,000 tested, 0.21% active; Potency, µM (doses to about 45.5 µM), without a hit: at the top dose activity change, negative = inhibition, hits mostly inhibitors; O94925; further: potency means the concentration at half of the fitted maximal effect; on the % scale 0 is the no-effect control and ±100 the full control effect
Target sequence (O94925 whole entry, looked up): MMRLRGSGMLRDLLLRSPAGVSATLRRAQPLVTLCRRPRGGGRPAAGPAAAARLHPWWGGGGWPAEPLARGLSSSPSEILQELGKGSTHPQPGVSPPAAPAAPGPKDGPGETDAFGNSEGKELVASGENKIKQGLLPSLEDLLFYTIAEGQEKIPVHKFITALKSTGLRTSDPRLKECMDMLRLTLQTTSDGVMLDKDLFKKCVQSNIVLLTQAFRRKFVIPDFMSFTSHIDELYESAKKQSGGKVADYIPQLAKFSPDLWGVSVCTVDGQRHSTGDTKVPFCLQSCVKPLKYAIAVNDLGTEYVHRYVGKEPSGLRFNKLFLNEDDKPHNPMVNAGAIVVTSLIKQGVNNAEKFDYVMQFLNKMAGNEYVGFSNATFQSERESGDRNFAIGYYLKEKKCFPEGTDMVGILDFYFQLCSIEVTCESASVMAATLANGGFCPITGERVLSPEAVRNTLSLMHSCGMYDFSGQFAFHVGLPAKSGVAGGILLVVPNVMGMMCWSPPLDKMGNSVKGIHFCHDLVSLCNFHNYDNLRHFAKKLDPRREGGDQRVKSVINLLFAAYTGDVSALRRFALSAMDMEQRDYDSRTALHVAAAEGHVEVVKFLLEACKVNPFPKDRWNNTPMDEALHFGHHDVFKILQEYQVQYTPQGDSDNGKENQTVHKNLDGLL
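Read-out is an Amplex red fluorescence increase coupled through glutamate oxidase and HRP, measured before and after 30 min room-temperature incubation. hKGA is in 45 mM KH2PO4 (pH 8.2) with 0.02% Tween-20; glutamine added as 1mM solution.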
TSHR antag = antagonists of human thyroid stimulating hormone receptor; TSHR-expressing cells, TSH-stimulated cAMP HTRF, 2 h; active compounds read low; activity change, negative = inhibition, % at 11.5 µM; 330,000 tested, 0.2% active;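 active means activity change below a set negative limit, meaning inhibition stronger than a set level, cut at about -70% in these data; inconclusive means activity change between two set negative limits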; further: on the % scale 0 is the no-effect control and ±100 the full control effect
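Cell-based HTRF cAMP assay; TSHR cells + compound, TSH EC80 (4nM final), 2 h, 37 deg C. Lysis with anti-cAMP cryptate and cAMP-d2, 30 min RT, read 665/620 nm.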
* hit, by the source's call; ? = inconclusive; · = not tested or not shown; [ ] = remark or other dose. Unless noted, the call rests on the fitted dose curve; in most records, active means well fitted curve in the direction sought with a large enough effect; inconclusive means small, poorly fitted or top-dose-only effect, or another doubt; inactive means no such curve, though single readings can be large; an effect the other way counts as inactive or inconclusive.

SMILES | N370S GC mod | BRCA1 expr act | p53 reactivation | TCR act | GLS inh | TSHR antag
Cc1ccccc1C(=O)NC(=S)Nc1sc2c(c1C#N)CCC(C)C2 (stereo not drawn) | 5.1% | 6.6% | 6.5% | 0.4% | 24.1% | -1.5
Cn1c(C(=O)NCc2ccccn2)cc2c(=O)n3ccccc3nc21 | ? | 5.01µM* | ? | 10.1%[46.1 µM] | -1.0% | -12.9
CCCCc1cc(=O)oc2cc(OC(C)C(=O)NCCN3CCOCC3)c(Cl)cc12 (stereo not drawn) | 20µM* | 8.8% | -2.5% | -8.7% | 1.4% | -5.6
N/C(=N\OC(=O)CSc1ccccc1)c1cccc([N+](=O)[O-])c1 | 4.5% | 12.6µM* | ? | 0.5%[46.1 µM] | -1.1% | -9.6
NNC(=O)C(Cc1ccc(O)cc1)N1Cc2ccccc2C1=O (stereo not drawn) | -12.6% | 3.4% | -4.6% | 5.0% | 30.8% | 8.3
N/C(=N\OC(=O)/C=C/c1ccccc1Cl)c1cccnc1 | 2.7% | 3.98µM* | ? | 0.0% | -8.2% | -9.8
COc1ccc(N=Nc2ccc(CO)cc2)cc1 | · | ? | · | -0.8% | 4.3% | ·
O=c1c(-c2ccc(F)cc2)coc2cc(O)ccc12 | -3.1% | 11.2µM* | ? | -1.6% | -23.4% | -1.9
Cc1ccc(O)c(NC(=O)c2ccc3c(c2)C(=O)N(CC(C)C)C3=O)c1 | -13.1% | 7.94µM* | 14.2% | 2.8% | -8.4% | -12.6
COc1ccccc1CNC(=O)CCc1c(C)nn(-c2ccc(N3CCOCC3)nn2)c1C | · | 11.3% | · | · | 2.0% | ·
COc1ccccc1/C=C/c1ccnc2ccccc12 | · | 0.0% | · | · | · | ·
CCOc1ccc(NC(=O)CCc2c(C)nn(-c3ccc(N4CCCCC4)nn3)c2C)cc1 | -6.7% | 11.2µM* | ? | 10.4% | 5.6% | 0.0
O=c1oc(-c2cccs2)nc2sc3c(c12)CCCCC3 | 4.9% | 10µM* | ? | -4.7% | 0.2% | -0.1
N#C/C(=C/c1ccc(N2CCCC2)c([N+](=O)[O-])c1)c1nc2ccccc2[nH]1 | 5.6% | 19.3%[1.84 µM] | 7.1% | 9.2% | · | 3.4
O=C(COC(=O)c1ccccc1F)NC1CCCC1 | -7.6% | -11.3% | 2.0% | -1.8% | 82.8% | -1.7
O=C(CSC1=NCCS1)N1CCN(c2ccccc2)CC1 | 14.8% | 4.9% | 35.5µM* | -3.9% | 27.1% | 11.0
CS(=O)(=O)N1CCN(/[N+]([O-])=N/Oc2ccc([N+](=O)[O-])cc2[N+](=O)[O-])CC1 | · | -42.7% | · | · | · | ·
COc1ccc(C(=O)c2oc3ccc(OC)cc3c2N)cc1 | 17.3% | 5.01µM* | ? | -3.8%[46.1 µM] | 5.2% | 3.9
CC(C)OC(=O)c1ccc(NC(=O)c2ccccc2)cc1 | -16.7% | 2.51µM* | ? | -2.4%[46.1 µM] | 0.5% | 0.7
CCOC(=O)C1CCN(c2nc(-c3ccc(Br)cc3)cs2)CC1 | · | · | · | · | · | -18.9
C=CCN1c2ccccc2[C@]23C[C@@H](C(=O)OC)N(S(=O)(=O)c4ccc5c(c4)OCCN5C)C2=NC(C(=O)OC)=C(C(=O)OC)[C@H]13 | -11.0%[12.8 µM] | · | · | · | · | ·
COc1ccc(Cn2c(C(=O)O)c(CNCCc3ccccc3Cl)c3ccc(C)cc32)cc1 | · | · | · | · | 8.4% | ·
Cc1ccccc1NC(=O)N1CCCC(c2nc(-c3ccc(F)cc3)no2)C1 (stereo not drawn) | 6.7% | -14.1% | 2.8% | -0.1% | -12.5% | -5.2
CSC1=NSC2=NC(=O)/C(=C\c3coc4ccccc4c3=O)C(=N)N12 | 25.6% | -0.6% | -0.3% | -1.9%[46.1 µM] | 28.1% | -91.0*
CCOc1cccc(C2C=C(c3ccc4c(c3)OCO4)NC(c3ccc(Br)cc3)N2)c1O (stereo not drawn) | · | -24.0% | · | · | · | ·
Cc1ccc(CN2C(=O)c3ccccc3Sc3ccc(C(=O)NCCCN4CCOCC4)cc32)cc1 | ? | -19.1% | -13.0% | 0.7% | 1.6% | -138.0*
CSCC[C@H](NC(=O)[C@@H]1Cc2ccccc2CN1)C(=O)Nc1ccc2c(c1)OCCO2 | -16.1% | 11.2µM* | ? | 5.3% | 5.6% | -7.6
O=C(NCCc1ccccc1)c1noc2c1CCCCC2 | 6.7% | 3.98µM* | ? | -6.2% | ? | -4.3
CCn1ccnc1CN(C)Cc1cn(-c2ccccc2)nc1-c1ccc(OC)cc1F | 10.5% | 0.0% | 0.8% | 3.1% | 3.4% | -6.2
Cc1ccc(C(=O)CSc2nsc(C)c2C#N)cc1 | 10.9% | 6.31µM* | ? | -0.5% | -7.4% | -2.5

From PubChem
